High-throughput results from PubChem BioAssay.
bovine MsrA act: bovine MsrA enzyme activators, primary screen, biochemical, absorbance, HTS; Methionine sulfoxide reductase A (Bos taurus); purified bovine MsrA, absorbance read-out; activation, % at 10.6 µM; 0.3% of 360,000 active; AID 602163, 2012; in the data active = activation above about 7.5%
Mot1-301 SUMO: yeast Mot1-301 growth rescue at high temperature, primary screen, SUMOylation pathway inhibitor project, S. cerevisiae, ATP luminescence, 38.5C; S. cerevisiae Mot1-301 growth rescue; percent above DMSO median, 100 means doubled; growth rescue, % at 18.8 µM; 1% of 320,000 active; AID 2716, 2010;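 active = every valid replicate shows activation above 250% relative to neutral control wells; inactive = the rest, any valid replicate at or below 250%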
MsrA inh: bovine MsrA enzyme inhibitors, primary screen, biochemical, absorbance, HTS; inhibition, % at 15.5 µM; Methionine sulfoxide reductase A (Bos taurus); 0.75% of 360,000 active; AID 651718, 2012; purified bovine MsrA, absorbance read-out
PKA-R2B act: activators of PKA-R2B holoenzyme, primary screen, biochemical, fluorescence polarization, Cy5-IP20, human. activation, % at 11.4 µM. AID 504700, 2011. 0.079% of 340,000 active. cAMP-dependent protein kinase catalytic subunit beta (Homo sapiens) + cAMP-dependent …. PKA-R2B holoenzyme dissociation; R2B truncated from residue 108, S112A mutant; 0% DMSO only, 100% 113 µM cGMP;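 active = activation above a cutoff set at the mean over all compounds plus 3 SD, cut at about 18% in these data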;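 also: higher means more holoenzyme dissociation and a rise in polarization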
Target sequence (P31323 whole entry, looked up, other chains not shown, the tested form may be a part): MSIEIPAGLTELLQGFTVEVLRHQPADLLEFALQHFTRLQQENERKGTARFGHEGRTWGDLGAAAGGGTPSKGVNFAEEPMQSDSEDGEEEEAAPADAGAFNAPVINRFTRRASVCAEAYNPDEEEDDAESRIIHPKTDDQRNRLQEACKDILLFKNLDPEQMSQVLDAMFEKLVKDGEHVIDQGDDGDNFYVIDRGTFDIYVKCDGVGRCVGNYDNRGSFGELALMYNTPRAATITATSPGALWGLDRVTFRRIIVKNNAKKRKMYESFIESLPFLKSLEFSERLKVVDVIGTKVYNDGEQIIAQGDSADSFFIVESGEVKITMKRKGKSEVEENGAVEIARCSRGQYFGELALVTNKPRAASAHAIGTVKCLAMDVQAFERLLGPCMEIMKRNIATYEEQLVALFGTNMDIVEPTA
PKA-R1A activ: activators of PKA-R1A holoenzyme, primary screen, biochemical, fluorescence polarization, Cy5-IP20, bovine R1A, mouse PKAc; 0.083% of 340,000 active; cAMP-dependent protein kinase type I-alpha regulatory subunit (Bos taurus) + …; PKA-R1A dissociation; scaled: DMSO 0%, 113 µM cGMP 100%; activation, % at 11.4 µM;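 active = percent activation above the mean of all tested compounds plus 3 SD, cut at about 19% in these data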;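 also: higher means more PKAc released from R1A so a rise in polarization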
MsrA conf: bovine MsrA inhibitors, retest, confirmation, biochemical, absorbance, HTS; shares compounds with MsrA inh; purified bovine MsrA, absorbance read-out; inhibition, % at 15.5 µM; 41% of 2,300 active;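 also: coupled to thioredoxin reductase with NADPH and selenocystamine and DMSO as substrate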
Hits are given with their value; – = inactive; · = not tested or not shown. A selection: hits, their analogues and other compounds. The true share with any hit is near 2%. Rule as the data show it, unless noted: active = inhibition above about 4.5%; inactive = the rest.

SMILES | bovine MsrA act | Mot1-301 SUMO | MsrA inh | PKA-R2B act | PKA-R1A activ | MsrA conf
C/C(N)=C(/C#N)C(=O)CSc1nn(-c2ccc(Cl)cc2)c(=S)s1 | – | – | 21 | – | – | 14
CCCCn1nnnc1SCC(=O)c1cc(Cl)ccc1OC | – | – | – | – | – | ·
O=c1/c(=C/c2ccco2)sc2n1CN(c1ccccc1)CN=2 | – | – | 5.0 | – | – | 6.1
Cc1cc(C(=O)OCC(=O)NC(C)c2ccccc2)c(C)o1 (stereo not given) | – | – | – | – | – | ·
O=C1/C(=C/c2ccc(C(=O)O)cc2)CCC/C1=C\c1ccc(C(=O)O)cc1 | – | – | 8.8 | – | – | 6.6
CC(=O)c1ccc(Nc2ccc([N+](=O)[O-])c3nonc23)cc1 | – | – | 7.0 | – | – | –
CCCCn1c(O)c2n(c1=O)Cc1ccccc1N=C2c1ccc(C)cc1 | – | · | – | · | · | ·
O=C1N/C(=N\S(=O)(=O)Cc2ccccc2)S/C1=C/c1cccc([N+](=O)[O-])c1 | – | – | 5.6 | – | – | –
C=CCN1N=C(/C=C/c2ccc(OC)cc2)CCC1=O | – | – | 7.8 | – | – | 4.6
COc1cc(/C=C2\NC(=S)NC2=O)ccc1OCc1cccc(C(=O)O)c1 | – | – | 5.4 | – | – | –
CCCCCC(=O)N1C[C@@H](O)[C@H](n2cc(COC(=O)c3ccccc3)nn2)C[C@@H]1c1ccc(OC)cc1 | – | · | – | – | – | ·
CCOc1cc(S(=O)(=O)NC2CC2)c(OCC)cc1-n1cnnn1 | – | – | 25 | – | – | 23
CCOC(=O)/C(=C/c1c[nH]c2ccccc12)NC(C)=O | – | – | 5.0 | – | – | –
NC1=NC(=O)/C(=C/c2cccs2)S1 | – | – | 6.2 | – | – | –
Cc1cccc(-c2nnc(SCC#N)n2C)c1 | – | – | – | – | – | ·
Cc1c(C(=O)N2CCOCC2)sc(NC(=O)c2ccc3c(c2)OCO3)c1C#N | – | – | 5.0 | – | – | –
C/C(=N\Nc1cccc([N+](=O)[O-])c1)c1cc2ccccc2o1 | – | – | – | – | – | ·
COCCCn1c(=O)c2ccccc2n(Cc2ccc(C)cc2)c1=O | – | – | – | – | – | ·
CC(Sc1n[nH]c(N)n1)C(=O)C12CC3CC(CC(C3)C1)C2 (stereo not given) | – | – | – | – | – | ·
O=C(N/C(=C/c1ccc([N+](=O)[O-])cc1)C(=O)N1CCOCC1)c1ccco1 | – | – | 4.9 | – | – | –
CSc1ccc(/C=C/C(=O)OCC(=O)NC2CC2)cc1 | – | – | 5.0 | – | – | –
Nc1[nH]c(C(=O)c2ccccc2)c(-c2cccc(C(F)(F)F)c2)c1C(=O)c1c[nH]c2ccccc12 | · | · | – | · | · | ·
CCNC(=O)C1CCCN(C(=O)c2cc(F)cc(F)c2)CC1 (stereo not given) | – | · | – | · | · | ·
COc1cccc(CNC(=O)[C@H]2CCCN2C(=O)[C@H]2CCCN2)c1 | · | · | – | · | · | ·
Cc1[nH]n(-c2ccc(Cl)cc2)c(=O)c1C(=O)c1ccccc1 | – | – | 7.3 | – | – | –
SMILES | bovine MsrA act | Mot1-301 SUMO | MsrA inh | PKA-R2B act | PKA-R1A activ | MsrA conf
CC1=CC(=O)[C@@H](O)[C@@H](c2ccccc2Br)N1C | – | · | 5.3 | – | – | –
COc1ccc(N=Cc2c(C)[nH][nH]c2=O)cc1 | – | – | 5.4 | – | – | –
CCCCS(=O)(=O)N1CCCc2nc(C)c(C)cc21 | · | · | – | · | · | ·
O=C(Cc1ccc(NC(=O)C2CCN(C(=O)C3CCCC3)CC2)cc1)Nc1cccc(C(=O)N2CCCC2)c1 | · | · | – | · | · | ·
COc1cccc2cc(-c3csc(CCn4nc(C)cc4C)n3)c(=O)oc12 | – | – | 5.5 | – | – | –
Cc1cc(Nc2cccc([N+](=O)[O-])c2)cc(=O)n1-c1cccc([N+](=O)[O-])c1 | · | · | – | · | · | ·
COc1cccc(Oc2nnnn2-c2ccccc2)c1 | – | – | 4.7 | – | – | –
O=C(O)c1ccc(/C=N/Nc2ccc(F)cc2F)cc1 | – | – | 5.6 | – | – | –
COc1ccc(/C=N/N(C)c2cc(=O)n(C)c(=O)[nH]2)cc1OC | – | – | 11 | – | – | 7.0
O=C(O)c1ccc(/C=N/NC(=O)c2cc3ccccc3cc2O)cc1 | – | – | 5.0 | – | – | –
CCOc1cc(/C=C2/NC(=O)NC2=O)cc(Br)c1OCc1ccc(C(=O)O)cc1 | – | – | 6.2 | – | – | –
O=C1N/C(=N/O)S/C1=C\c1ccccc1-n1cccn1 | – | – | 4.7 | – | – | –
CCOc1ccccc1NC(=O)N1CCCc2ccccc21 | – | – | – | – | – | ·
O=C(N/N=C/c1ccc(Br)s1)c1ccncc1 | – | · | 4.7 | – | – | 4.8
COC(=O)CN(c1nc(C)c(Br)c(OC)n1)S(=O)(=O)c1ccccc1 | – | – | 13.3 | – | – | 11.9
CCNC(=O)N1CCN(c2ccc(N3CCN(C(=O)NCC)[C@@H](C)C3)c(C)c2)[C@@H](C)C1 | · | · | – | · | · | ·
O=C(CN1C(=O)S/C(=C\c2cccs2)C1=O)Nc1ccc(O)c(C(=O)O)c1 | – | – | 5.3 | – | – | 5.8
Cc1[nH]c2ccccc2c1C(C#N)(C#N)C1C(=O)c2ccccc2C1=O | – | – | 47 | – | – | 46
Cc1[nH]c2ccccc2c1CC(=O)Nc1ccc(Nc2cccnc2)c(Br)c1 | · | · | – | · | · | ·
COc1ccc(-c2[nH]ncc2CN2CCCC2c2nonc2C)c(F)c1 (stereo not given) | – | – | 8.4 | – | – | –
c1ccc(-c2nc3ccccc3nc2-c2ccc(CN3CCC4(CC3)CNc3ccccc34)cc2)cc1 | · | · | – | · | · | ·
O=C(C(=O)N1CCC(CNS(=O)(=O)c2ccc(F)cc2)CC1)c1cccs1 | · | · | – | · | · | ·
Cc1cccc(N2CCN(c3ccc(N4C(=O)CCCC4=O)cc3[N+](=O)[O-])CC2)c1C | – | – | – | – | – | ·
CCOC(=O)C1=CCN(S(=O)(=O)c2ccccc2F)C1c1ccc(Br)cc1 (stereo not given) | · | · | – | · | · | ·
COc1ccc(/C=C/C(=O)C2(O)CCCCC2)cc1 | – | – | 5.2 | – | – | –
CC(CC(=O)c1ccccc1)=NCCCN=C(C)CC(=O)c1ccccc1 | – | · | 5.2 | – | – | –
OCCN=Cc1c(O)[nH]c2ccccc12 | – | – | – | – | – | ·
CNC(=O)C[C@H]1C(=O)N(c2ccc(Br)cc2)C[C@@H]1CSC | – | · | 5.6 | – | – | –
COC(=O)c1ccccc1S(=O)(=O)NC(=O)[C@H]1O[C@@H](n2ccc(=O)[nH]c2=O)[C@H](O)[C@@H]1O | · | · | – | · | · | ·
